PubChem BioAssay (NCATS)
“And” between values parts separate entries of the source, which are not always exact repeats. Equal entries are not always repeated. Results filed as inconclusive are left out. The source made the active and inactive calls. Unless noted, the call rests on the fitted dose curve; in most records, active means well fitted curve in either direction with a large enough effect (not every such curve was filed as active); inconclusive means small, poorly fitted or top-dose-only effect, or another doubt; inactive means flat fitted curve, though single readings scatter.

Legend:
[1] = AP1 Signaling Pathway (AID 357); settings: ME-180 AP-1-bla reporter, EGF-induced, beta-lactamase ratio, 5 h; at 7.69 µM (top of the series) unless noted;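 further: ME-180 reporter cells stimulated with EGF at its EC50 level; on the % scale 0 is the no-effect control and ±100 the full control effect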
Method in brief: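 Modulation of EGF-driven AP-1 transcription was assessed with a beta-lactamase reporter in ME-180 cells. Compound and EC50 EGF were co-incubated 5 hours at 37 °C before 2.5-hour CCF4 loading at room temperature and dual-emission reading.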

[2] = NFAT Signaling Pathway (AID 444); settings: Jurkat NFAT-bla M1, carbachol, beta-lactamase ratio, 5 h; at 7.69 µM (top of the series) unless noted;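 further: carbachol stimulus at about its EC50 of 1 µM final; on the % scale 0 is the no-effect control and ±100 the full control effect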
Method in brief: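 Jurkat cells carrying an NFAT-driven β-lactamase reporter and co-transfected muscarinic M1 receptor were treated with compound plus carbachol (1 uM final, an EC50 level) for 5 h at 37 °C. CCF4 loading followed for 1 h at RT; 460/530 nm ratio gave %activity.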

[3] = Stat Signaling Pathway (AID 446); settings: ME-180 (cervical carcinoma) SIE beta-lactamase reporter, IL-6 stimulated, 5 h; at 7.69 µM (top of the series) unless noted;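 further: ME-180 cervical cancer cells given 40 pM IL-6 alongside compound; SIE-controlled beta-lactamase reporter measured as 460/530 nm FRET emission ratio; on the % scale 0 is the no-effect control and ±100 the full control effect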
Method in brief: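 Normalization used AC90 stimulation (300 pM IL-6) and AC90 inhibition (125 nM pan-JAK inhibitor at 40 pM IL-6). The underlying signal is SIE-driven beta-lactamase in ME-180 cells after 5 h IL-6 exposure with compound.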

[4] = target: Glucocorticoid receptor (Homo sapiens) (UniProt P04150); assay: GR-GFP Redistribution (AID 450;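 active means compounds whose dose series gives a full or clear partial fitted curve of increased nuclear translocation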; further: potency means the concentration at half of the fitted maximal effect); settings: U2OS GR-GFP nuclear translocation, laser cytometry, 2 h
Glucocorticoid receptor (Homo sapiens), sequence (P04150 whole entry, looked up, the tested form may be a part): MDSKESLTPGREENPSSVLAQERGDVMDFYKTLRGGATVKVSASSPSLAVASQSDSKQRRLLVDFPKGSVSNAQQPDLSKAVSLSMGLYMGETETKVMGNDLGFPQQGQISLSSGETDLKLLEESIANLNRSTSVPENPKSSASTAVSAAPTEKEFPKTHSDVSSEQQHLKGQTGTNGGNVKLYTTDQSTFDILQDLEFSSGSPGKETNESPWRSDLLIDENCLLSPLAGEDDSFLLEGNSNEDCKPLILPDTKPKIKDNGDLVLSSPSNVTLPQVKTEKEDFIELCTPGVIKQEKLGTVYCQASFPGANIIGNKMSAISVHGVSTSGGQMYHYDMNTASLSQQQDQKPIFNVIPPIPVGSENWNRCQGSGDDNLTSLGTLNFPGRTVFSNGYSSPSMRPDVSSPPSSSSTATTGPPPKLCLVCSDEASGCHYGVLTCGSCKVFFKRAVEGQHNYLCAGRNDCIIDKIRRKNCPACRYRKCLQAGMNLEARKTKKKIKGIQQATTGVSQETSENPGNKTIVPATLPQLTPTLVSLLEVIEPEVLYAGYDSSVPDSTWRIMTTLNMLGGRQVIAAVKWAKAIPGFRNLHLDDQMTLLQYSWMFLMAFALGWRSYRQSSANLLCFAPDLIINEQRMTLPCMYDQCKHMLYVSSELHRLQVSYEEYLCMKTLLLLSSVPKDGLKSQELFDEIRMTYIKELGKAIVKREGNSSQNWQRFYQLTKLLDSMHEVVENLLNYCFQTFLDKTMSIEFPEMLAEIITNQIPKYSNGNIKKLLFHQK

[5] = target: Glucocorticoid receptor (Homo sapiens) (UniProt P04150); assay: GR-EFC Redistribution (AID 451; calls by dose curve; further: potency means the concentration at half of the fitted maximal effect); settings: CHO-K1 GR-EFC translocation, beta-gal luminescence, 2 h
Method in brief: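 CHO-K1 cells stably expressing nuclear-localized β-gal enzyme acceptor and GR fused C-terminally to the enzyme donor fragment; ligand-driven nuclear translocation restores β-gal by complementation. Compounds titrated up to 46 uM final, 2 h at 37 °C; luminescence read.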

[6] = target: 3',5'-cyclic-AMP phosphodiesterase 4B (Homo sapiens) (UniProt Q07343); assay: qHTS Assay for Inhibitors of PDE-IV (AID 607; active means well fitted activation curve with a large enough effect in the main read-out, with a control signal flat, not every such curve was filed as active; further: % of control where 0% means no effect)
3',5'-cyclic-AMP phosphodiesterase 4B (Homo sapiens), sequence (Q07343 whole entry, looked up): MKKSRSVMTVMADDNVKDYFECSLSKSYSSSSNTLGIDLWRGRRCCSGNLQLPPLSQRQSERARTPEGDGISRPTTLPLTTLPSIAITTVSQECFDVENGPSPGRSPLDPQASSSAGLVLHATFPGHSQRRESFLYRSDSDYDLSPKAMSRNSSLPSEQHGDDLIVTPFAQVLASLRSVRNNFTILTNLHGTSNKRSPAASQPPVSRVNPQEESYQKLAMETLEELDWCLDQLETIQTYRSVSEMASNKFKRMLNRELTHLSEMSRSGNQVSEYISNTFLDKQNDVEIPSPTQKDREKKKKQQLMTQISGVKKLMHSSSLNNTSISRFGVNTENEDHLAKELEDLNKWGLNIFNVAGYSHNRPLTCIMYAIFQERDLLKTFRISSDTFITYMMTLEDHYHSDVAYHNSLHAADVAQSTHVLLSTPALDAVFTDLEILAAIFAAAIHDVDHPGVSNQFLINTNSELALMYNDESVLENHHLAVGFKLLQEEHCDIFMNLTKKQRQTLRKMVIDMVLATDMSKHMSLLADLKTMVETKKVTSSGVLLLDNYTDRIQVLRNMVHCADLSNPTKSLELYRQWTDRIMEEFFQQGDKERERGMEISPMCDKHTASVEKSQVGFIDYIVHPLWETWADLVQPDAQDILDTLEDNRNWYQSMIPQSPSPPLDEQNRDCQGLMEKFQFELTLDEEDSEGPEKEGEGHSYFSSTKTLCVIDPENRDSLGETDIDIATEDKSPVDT
Method in brief: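 HEK293 ACTOne cells with CNG channel (1000/well), endogenous PDE4; membrane potential dye, compounds up to 22.9 uM final. Fluorescence Ex 535/Em 590; RO 20-1724 (100 uM final) as reference.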

[7] = target: Cytochrome P450 1A2 (Homo sapiens) (UniProt P05177); assay: p450-cyp1a2 (AID 410; calls by dose curve; further: potency means the concentration at half of the fitted maximal effect;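 on activity change, negative = inhibition: -100% = full effect of reference inhibitor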)
Cytochrome P450 1A2 (Homo sapiens), sequence (P05177 whole entry, looked up): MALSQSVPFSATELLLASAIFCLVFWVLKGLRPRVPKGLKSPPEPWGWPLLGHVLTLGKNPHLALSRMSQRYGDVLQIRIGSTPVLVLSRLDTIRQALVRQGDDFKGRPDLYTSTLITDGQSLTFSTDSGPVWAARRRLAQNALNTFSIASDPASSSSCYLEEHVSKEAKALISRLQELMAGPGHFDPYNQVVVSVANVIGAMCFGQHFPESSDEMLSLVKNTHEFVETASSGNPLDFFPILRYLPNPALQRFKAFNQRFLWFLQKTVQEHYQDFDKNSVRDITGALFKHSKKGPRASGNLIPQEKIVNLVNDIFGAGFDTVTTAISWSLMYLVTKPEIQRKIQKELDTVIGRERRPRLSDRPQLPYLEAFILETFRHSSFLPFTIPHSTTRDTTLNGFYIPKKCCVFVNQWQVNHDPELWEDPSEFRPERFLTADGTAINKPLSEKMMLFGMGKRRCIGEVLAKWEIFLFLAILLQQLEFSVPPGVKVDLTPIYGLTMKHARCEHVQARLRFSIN
Method in brief: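 O-Demethylation of luciferin 6' methyl ether by human CYP1A2 is monitored as luciferase luminescence. Substrate sits at Km (100uM); enzyme is 20nM. Values are scaled to 57 uM furafylline as maximal inhibition.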

[8] = target: Mitogen-activated protein kinase 10 (Mus musculus) (UniProt Q61831); assay: JNK3 AlphaScreen Assay (AID 530);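 further: kinase came from lysate of stimulated human HepG2 cells; signal reports phosphorylation of biotinylated GST-cJun 1-79 at Ser73 with 10 µM ATP; on the % scale 0 is the no-effect control and ±100 the full control effect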
Method in brief: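 Phosphorylation of biotinylated GST-cJun(1-79) at Ser73 is measured by AlphaScreen proximity luminescence. Enzyme is JNK3 in HepG2 lysates activated with interleukin-1beta and tumor necrosis factor alpha; ATP is 10 uM final.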

[9] = target: Guanine nucleotide-binding protein G(i) subunit alpha-1 (Homo sapiens) (UniProt P63096); assay: qHTS Assay for Inhibitors of RGS12 GoLoco Motif Activity (Green Fluorophore) (AID 879; active means well fitted curve in the direction sought with a large enough effect; an effect the other way counts as inactive or inconclusive;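 further: 0% = labeled peptide with Gαi1 and full inhibition = labeled peptide alone without protein; negative values mean loss of peptide binding seen as reduced polarization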)
Guanine nucleotide-binding protein G(i) subunit alpha-1 (Homo sapiens), sequence (P63096 whole entry, looked up): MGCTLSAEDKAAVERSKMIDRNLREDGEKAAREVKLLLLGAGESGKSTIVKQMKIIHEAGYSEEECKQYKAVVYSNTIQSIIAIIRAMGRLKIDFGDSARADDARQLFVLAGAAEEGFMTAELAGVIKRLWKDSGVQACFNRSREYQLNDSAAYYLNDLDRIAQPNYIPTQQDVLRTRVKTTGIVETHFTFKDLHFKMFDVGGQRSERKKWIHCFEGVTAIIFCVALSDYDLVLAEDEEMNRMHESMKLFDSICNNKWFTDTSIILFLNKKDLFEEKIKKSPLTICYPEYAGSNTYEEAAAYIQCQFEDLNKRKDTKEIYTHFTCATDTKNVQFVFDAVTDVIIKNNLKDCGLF
Method in brief: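 A drop in FITC polarization marked displacement of the FITC-tagged RGS12 GoLoco peptide (10 nM) from Gαi1 (50 nM). Compounds were incubated 10 min at room temperature in Tris pH 7.5 buffer containing 150 mM NaCl, 0.1 mM GDP and 0.05% NP40; unlabeled peptide titration served as control.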

[10] = target: Cytochrome P450 3A4 (Homo sapiens) (UniProt P08684); assay: qHTS Assay for Activators of Cytochrome P450 3A4 (AID 885; active means well fitted curve in the direction sought with a large enough effect; an effect the other way counts as inactive or inconclusive; further: nearly all actives have a fitted effect of over 65% in size; further: potency means the concentration at half of the fitted maximal effect)
Cytochrome P450 3A4 (Homo sapiens), sequence (P08684 whole entry, looked up): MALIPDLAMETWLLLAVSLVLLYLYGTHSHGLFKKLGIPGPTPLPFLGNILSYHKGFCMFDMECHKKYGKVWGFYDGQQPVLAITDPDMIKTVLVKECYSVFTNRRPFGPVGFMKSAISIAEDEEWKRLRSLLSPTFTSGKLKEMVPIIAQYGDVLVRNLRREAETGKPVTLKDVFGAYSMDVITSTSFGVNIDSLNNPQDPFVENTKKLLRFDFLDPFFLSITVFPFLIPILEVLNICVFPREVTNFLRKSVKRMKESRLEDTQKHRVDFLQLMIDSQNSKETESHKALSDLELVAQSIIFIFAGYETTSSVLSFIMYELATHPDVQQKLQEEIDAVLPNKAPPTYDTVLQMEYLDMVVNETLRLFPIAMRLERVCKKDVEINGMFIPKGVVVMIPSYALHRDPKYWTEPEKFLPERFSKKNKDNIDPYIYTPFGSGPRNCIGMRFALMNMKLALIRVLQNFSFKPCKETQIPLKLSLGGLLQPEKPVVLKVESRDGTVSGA
Method in brief: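 Human CYP3A4 dealkylates Luciferin-PPXE to luciferin, which luciferase detection converts to light. Substrate was at its KM (25uM), buffer 200mM KPO4, reaction 60 min at RT.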

[11] = qHTS Assay for Identification of Small Molecule Agonists for Thrombopoietin (TPO) Signaling Pathway (AID 917; active means well fitted curve in the direction sought with a large enough effect; an effect the other way counts as inactive or inconclusive; further: on the % scale 0 is the no-effect control and ±100 the full control effect)
Method in brief: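 Cell-based luciferase reporter screen. Mouse Ba/F3 line stably expressing human TPO receptor; IL-3 removed overnight before plating. Co-treatment with compound and EC50 TPO (26 pM), 24 hrs at 37 C, then luminescence.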

[12] = target: Muscarinic acetylcholine receptor M1 (Rattus norvegicus) (UniProt P08482); assay: qHTS Assay for Antagonists of Acetylcholine Muscarinic M1 Receptor: Measurement of IP-One Response (AID 944; active means well fitted curve in the direction sought with a large enough effect; an effect the other way counts as inactive or inconclusive; further: nearly all actives have a fitted effect of over 75% in size)
Muscarinic acetylcholine receptor M1 (Rattus norvegicus), sequence (P08482 whole entry, looked up): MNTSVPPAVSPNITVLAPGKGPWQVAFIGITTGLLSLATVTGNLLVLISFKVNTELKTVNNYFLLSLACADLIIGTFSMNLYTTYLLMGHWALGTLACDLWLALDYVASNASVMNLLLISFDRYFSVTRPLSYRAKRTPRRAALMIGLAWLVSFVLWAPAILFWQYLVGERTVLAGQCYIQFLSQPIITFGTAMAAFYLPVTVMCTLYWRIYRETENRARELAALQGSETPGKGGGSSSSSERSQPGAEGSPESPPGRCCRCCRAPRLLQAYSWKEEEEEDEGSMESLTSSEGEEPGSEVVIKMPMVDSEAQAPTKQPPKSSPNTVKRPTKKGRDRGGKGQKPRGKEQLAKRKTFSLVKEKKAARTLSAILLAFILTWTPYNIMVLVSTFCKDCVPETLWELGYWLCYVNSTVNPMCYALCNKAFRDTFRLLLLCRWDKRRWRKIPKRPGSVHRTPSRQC
Method in brief: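 Antagonist mode with rat M1 receptor transfected into CHO cells. Compound is added first for 10 min, carbachol at its EC80 follows for 30 min, and lysis reagents then allow TR-FRET detection of accumulated IP1.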

[13] = target: Pyruvate kinase PKM (Homo sapiens) (UniProt P14618); assay: qHTS Assay for Activators of Human Muscle Pyruvate Kinase (AID 954; active means well fitted curve in the direction sought with a large enough effect, not every such curve was filed as active;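 further: 0% = uninhibited enzyme and -100% = no enzyme or full thiadiazolimine inhibition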)
Pyruvate kinase PKM (Homo sapiens), sequence (P14618 whole entry, looked up): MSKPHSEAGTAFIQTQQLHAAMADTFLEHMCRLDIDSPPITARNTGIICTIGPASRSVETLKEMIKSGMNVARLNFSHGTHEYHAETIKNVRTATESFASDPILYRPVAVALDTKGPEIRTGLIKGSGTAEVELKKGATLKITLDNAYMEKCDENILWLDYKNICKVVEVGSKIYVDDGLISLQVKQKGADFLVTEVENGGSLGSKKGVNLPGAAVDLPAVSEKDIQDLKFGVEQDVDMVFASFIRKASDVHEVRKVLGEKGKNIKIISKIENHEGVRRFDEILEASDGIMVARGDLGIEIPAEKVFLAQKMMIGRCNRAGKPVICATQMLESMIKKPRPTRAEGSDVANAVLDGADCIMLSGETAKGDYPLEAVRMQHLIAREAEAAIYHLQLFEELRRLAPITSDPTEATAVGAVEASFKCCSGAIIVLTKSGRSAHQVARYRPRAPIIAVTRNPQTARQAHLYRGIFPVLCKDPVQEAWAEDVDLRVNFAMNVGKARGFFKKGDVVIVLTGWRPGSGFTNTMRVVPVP
Method in brief: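 Compound pinned into substrate mix (0.5 mM PEP, 0.1 mM ADP), then 0.1 nM PKM2 added; 1 h, RT. Stop/detection luciferase reagent added, luminescence read. Normalized to no-inhibition and no-enzyme or reference-inhibitor controls.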

[14] = target: Alpha-galactosidase A (Homo sapiens) (UniProt P06280); assay: Counterscreen for Glucocerebrosidase Inhibitors: qHTS Assay for Human alpha-Galactosidase at pH 4.5 (AID 992; active means well fitted curve in the direction sought with a large enough effect; an effect the other way counts as inactive or inconclusive; further: 0% is about no effect)
Alpha-galactosidase A (Homo sapiens), sequence (P06280 whole entry, looked up): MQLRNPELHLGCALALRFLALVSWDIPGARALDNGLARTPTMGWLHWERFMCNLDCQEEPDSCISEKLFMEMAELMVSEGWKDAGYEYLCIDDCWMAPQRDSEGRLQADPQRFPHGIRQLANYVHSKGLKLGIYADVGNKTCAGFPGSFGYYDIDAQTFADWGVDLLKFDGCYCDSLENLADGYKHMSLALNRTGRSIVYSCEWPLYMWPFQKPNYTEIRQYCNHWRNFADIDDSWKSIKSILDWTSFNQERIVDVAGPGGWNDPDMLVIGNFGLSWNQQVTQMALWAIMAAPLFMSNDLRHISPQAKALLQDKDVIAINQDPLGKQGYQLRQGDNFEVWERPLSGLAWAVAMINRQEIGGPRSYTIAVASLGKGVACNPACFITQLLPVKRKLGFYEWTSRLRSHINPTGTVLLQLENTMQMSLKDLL
Method in brief: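 Steps: enzyme (2 nM final), then compound across 0.7 nM to 77 uM, then 80 uM fluorogenic galactopyranoside substrate; incubate 20 min at room temperature; quench at pH 10; measure fluorescence at 365/440 nm.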

[15] = target: alpha-glucosidase (Oryza sativa, rice) (UniProt Q653V4); assay: Counterscreen for Glucocerebrosidase Inhibitors: qHTS Assay for Rice alpha-Glucosidase at pH 5.0 (AID 997; active means well fitted curve in the direction sought with a large enough effect; an effect the other way counts as inactive or inconclusive;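 further: 0% = full activity with enzyme and -100% = basal without enzyme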)
Method in brief: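 Endpoint fluorogenic assay at pH 5.0: compounds (0.7 nM to 77 uM) titrated against 4 nM rice enzyme and 400 uM 4-MU-alpha-glucoside for 20 min at room temperature; NaOH/glycine stop, read ex 365/em 440 nm, Hill-fitted AC50.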

[16] = target: Cytochrome P450 2C9 (Homo sapiens) (UniProt P11712); assay: qHTS Assay for Inhibitors and Substrates of Cytochrome P450 2C9 (AID 883; active means well fitted curve in the direction sought with a large enough effect; an effect the other way counts as inactive or inconclusive; further: potency means the concentration at half of the fitted maximal effect; nearly all actives have a fitted effect of over 60% in size)
Method in brief: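 A luminogenic readout tracked human CYP2C9 (10nM) converting deoxyluciferin (100uM, at KM) in 25mM KPO4 during 60 min at 37C with regenerated NADPH. Values normalized to 57uM sulphaphenazole as complete inhibition.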

[17] = target: Pyruvate kinase (Leishmania mexicana) (UniProt Q27686); assay: qHTS Validation Assay for Inhibitors of Leishmania Mexicana Pyruvate Kinase (AID 945; active means well fitted curve in the direction sought with a large enough effect; an effect the other way counts as inactive or inconclusive;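 further: 0% = DMSO only neutral control wells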)
Pyruvate kinase (Leishmania mexicana), sequence (Q27686 2-499 E452W): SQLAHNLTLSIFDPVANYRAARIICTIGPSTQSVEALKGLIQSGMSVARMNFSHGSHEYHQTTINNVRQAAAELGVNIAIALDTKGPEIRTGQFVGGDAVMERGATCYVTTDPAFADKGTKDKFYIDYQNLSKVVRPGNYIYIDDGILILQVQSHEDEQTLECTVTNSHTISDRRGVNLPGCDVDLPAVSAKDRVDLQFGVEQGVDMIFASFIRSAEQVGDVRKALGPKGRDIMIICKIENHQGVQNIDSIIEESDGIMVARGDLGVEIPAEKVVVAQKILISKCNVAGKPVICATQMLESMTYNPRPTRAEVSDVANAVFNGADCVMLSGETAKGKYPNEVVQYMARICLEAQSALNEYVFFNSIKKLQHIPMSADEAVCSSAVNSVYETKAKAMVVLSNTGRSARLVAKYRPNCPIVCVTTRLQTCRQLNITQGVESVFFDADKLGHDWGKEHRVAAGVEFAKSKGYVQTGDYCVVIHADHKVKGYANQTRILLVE
Method in brief: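 Mutant LmPYK (E451W), 0.2 nM, plus 0.5 mM PEP and 0.1 mM ADP in 50 mM imidazole pH 7.2 containing 0.01% Tween 20 and 0.05% BSA. Incubated 1 h at room temperature; luminescence via PKLight, normalized to DMSO.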

Cc1ccc(N=Nc2c(O)ccc3cc(S(=O)(=O)O)ccc23)cc1
inactive: activity change, negative = inhibition [1] -18.1% | activity change, negative = inhibition [2] -0.401% | activity, negative = inhibition [3] -4.61% | Potency [4] > 46 µM | Potency [5] > 9.22 µM | Potency [6]

OC1CC2CC[C@H](C1)N2CCCN1c2ccccc2Sc2ccc(Cl)cc21 (some centres not stated)
inactive: activity change, negative = inhibition [1] 18.1% | Potency [7] | Potency [4] > 46 µM | Potency [5] > 9.22 µM | Potency [8] | Potency [6]

[N-]=[N+]=CC(=O)COC(=O)c1ccccc1
inactive: activity change, negative = inhibition [1] 9.2% | activity change, negative = inhibition [2] 16.5% | activity, negative = inhibition [3] -0.859% | Potency [4] > 46 µM | Potency [5] > 9.22 µM | Potency [8] | Potency [6]

O[C@H](CN1CCN(c2cccc(Cl)c2)CC1)C(c1ccccc1)c1ccccc1
active: Potency [7] 12.6 µM | Potency [10] 7.94 µM
inactive: activity change, negative = inhibition [1] -10.5% [at 38 µM] | activity, negative = inhibition [3] 24.9% [at 38 µM] | Potency [4] > 46 µM | Potency [5] > 46 µM | Potency [8] | Potency [6] | outcome [9] | outcome [11] | Potency [12] | outcome [13] | outcome [14] | Potency [15]

CC(C)(C)[C@@]1(O)CCN2C[C@@H]3c4ccccc4CCc4cccc(c43)[C@@H]2C1
active: Potency [16] 1.58 µM
inactive: activity change, negative = inhibition [1] -4.55% [at 38 µM] and 8.62% [at 38 µM] | activity change, negative = inhibition [2] -14.6% [at 38 µM] and -5.47% [at 38 µM] | activity, negative = inhibition [3] -1.04% [at 38 µM] and -27.5% [at 38 µM] | Potency [4] > 46 µM | Potency [5] > 46 µM | Potency [6] | Potency [12] | outcome [17] | outcome [13] | outcome [14] | Potency [15]

CC[C@H](C)[C@@H]1O[C@]2(CC[C@@H]1C)C[C@H]1C[C@H](CC=C(C)[C@@H](O[C@H]3C[C@H](OC)[C@H](O[C@H]4C[C@H](OC)[C@H](O)[C@H](C)O4)[C@H](C)O3)[C@@H](C)C=CC=C3CO[C@@H]4[C@@H](O)C(C)=C[C@H](C(=O)O1)[C@@]34O)O2
inactive: activity change, negative = inhibition [1] -14% [at 38 µM] | Potency [7] | Potency [4] > 46 µM | Potency [5] > 46 µM | Potency [6] | Potency [10] | outcome [13] | outcome [14] | Potency [15]

CN[C@@H](CC(C)C)C(=O)N[C@@H]1C(=O)N[C@H](CC(N)=O)C(=O)N[C@H]2C(=O)N[C@H]3C(=O)N[C@H](C(=O)N[C@H](C(=O)O)c4cc(O)cc(O)c4-c4cc3ccc4O)[C@H](O)c3ccc(c(Cl)c3)Oc3cc2cc(c3O[C@@H]2O[C@@H](CO)[C@@H](O)[C@@H](O)[C@H]2O[C@H]2C[C@](C)(N)[C@H](O)[C@H](C)O2)Oc2ccc(cc2Cl)[C@@H]1O
inactive: activity change, negative = inhibition [1] -0.977% [at 38 µM] | activity change, negative = inhibition [2] 0.625% [at 38 µM] | activity, negative = inhibition [3] 4.5% [at 38 µM] | Potency [4] > 46 µM | Potency [5] > 46 µM | Potency [8] | Potency [6] | outcome [9] | outcome [11] | outcome [17] | outcome [13] | outcome [14] | Potency [15]
